This is a sample that favours compounds with a hit; in the whole collection about 2.7% have one here.
Tau fluor cs: Counterscreen qHTS for Inhibitors of Tau Fibril Formation, Fluorescence Polarization; tau K18 P301L Alexa594 fluorescence, heparin fibrillization; Potency, µM (doses to about 57.7 µM), without a hit: at the top dose activity change, negative = decrease; actives 0.93% (n = 280,000); further: potency means the concentration at half of the fitted maximal effect; nearly all actives have a fitted effect of over 55% in size
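Human K18 P301L tau (15 uM unlabeled plus 0.24 uM Alexa 594-labeled, final) in 100 mM sodium acetate pH 7 was mixed with compound and 20 uM heparin and incubated 6 hr at 37 C.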
Coupling enz: qHTS Assay for Inhibitors of Fructose-1,6-bisphosphate Aldolase from Giardia Lamblia: Coupling assay counterscreen; coupling enzyme system counterscreen, AmpLite Red fluorescence; activity change, negative = inhibition, % at 58.2 µM, hits read low; actives 0.67% (n = 290,000); AID 2472, 2010; in the data active means activity change below about -30%
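Activity here indicates interference with the coupling reaction, not aldolase inhibition. Compounds at 57.5 uM final met coupling enzymes for 10 min at RT; substrate and AmpLite Red detection followed, with a 525/598 nm fluorescence read after 20 min.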
Tau fibril ThT: qHTS for Inhibitors of Tau Fibril Formation, Thioflavin T Binding; actives 2.1% (n = 270,000); Potency, µM (top dose mostly 57.4 µM), for the others: at the highest dose activity, negative = inhibition, most hits filed as inhibitors; AID 1460, 2008; recombinant tau K18 P301L (four-repeat tau fragment), heparin-induced fibrillization, ThT fluorescence; Microtubule-associated protein tau (Homo sapiens), P10636; further: potency means the concentration at half of the fitted maximal effect; nearly all actives have a fitted effect of over 55% in size
Target sequence (P10636 561-689 P618L limits assumed): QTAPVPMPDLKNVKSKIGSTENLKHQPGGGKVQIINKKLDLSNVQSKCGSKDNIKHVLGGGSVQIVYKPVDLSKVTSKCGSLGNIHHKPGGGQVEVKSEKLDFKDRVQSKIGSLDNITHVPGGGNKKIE
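Heparin-induced (20 uM) aggregation of recombinant human K18 P301L tau, 15 uM unlabeled with 0.24 uM labeled, pH 7 acetate buffer, 6 hr at 37 C with compound. Fibrils quantified by 30 uM ThT fluorescence after 1 hr ambient incubation.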
Tau FP inhib: qHTS for Inhibitors of Tau Fibril Formation, Fluorescence Polarization; K18 P301L tau heparin fibrillization, Alexa594 FP, 6 h; Potency, µM (series often up to 57.7 µM), for inactives: at the top dose activity, negative = inhibition, actives largely listed as inhibitors; actives 0.39% (n = 280,000); AID 1468, 2008; further: potency means the concentration at half of the fitted maximal effect; nearly all actives have a fitted effect of over 55% in size
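Quantitative HTS format: compounds meet 15 uM recombinant K18 P301L tau and Alexa 594-tau tracer in 100 mM sodium acetate pH 7; 20 uM heparin triggers fibrillization at 37 C over 6 hr; FP gives the signal.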
Active calls of the source: *; ? = inconclusive; . = not tested or not shown; ! = not confirmed by another sample; [ ] = another dose, or the depositor's remark. Unless noted, the call rests on the fitted dose curve; in most records, active means well fitted curve in the direction sought with a large enough effect; inconclusive means small, poorly fitted or top-dose-only effect, or another doubt; inactive means no such curve, though single readings can be large; an effect the other way counts as inactive or inconclusive. On the % scale 0 is the no-effect control and ±100 the full control effect.

SMILES	Tau fluor cs	Coupling enz	Tau fibril ThT	Tau FP inhib
COc1ccc(NC(=O)c2ccc(NC(=O)c3ccco3)cc2)c(OC)c1	.	1.0	.	.
CCCC(=O)Nc1nc(C)c(-c2csc(Nc3cc(OC)ccc3OC)n2)s1	14.1µM*[quencher]	-1.0	?	?
CCC1(CC)C(=O)C2=C3C1[C@H](C(=O)OC)CC(C(=O)OC)C[C@H]3[C@H]1C(=O)N(C)C(=O)[C@H]1[C@H]2C (stereo partly drawn)	.	0.9	.	.
CC(/C=C1\SC(=S)N(c2ccc(C(=O)O)cc2)C1=O)=C\c1ccccc1	10.8%[0.0958 µM]	7.1	.	-0.4%[0.0958 µM]
CCOC(=O)C[n+]1c(C)sc2ccc(OC)cc21	-18.9%	1.6	28.2µM*	?
COC(=O)CCC(=O)OC1(C)C(=O)C=C2C=C(C3CC3)N(c3cccc(C#N)c3)C=C2C1=O (stereo not drawn)	0.1%[11.6 µM]	-31.9*!	?	4.3%[11.6 µM]
CCOc1cc(CNc2ccc(O)cc2)ccc1OCc1ccc(Cl)cc1	14.1µM*[quencher]	.	15.8µM*	-7.9%
CN(C)c1ccc(NC(=O)Cn2c(=O)n(Cc3ccccc3)c(=O)c3ccccc32)cc1	17.8µM*[quencher]	-0.7	?	4.3%
COc1cccc(OCCNc2cc(Cl)ccc2[N+](=O)[O-])c1	-29.9%	-11.3	8.91µM*	-3.9%
CC1=Nc2cccc3cccc(c23)N1	?	0.1	22.4µM*	?
O=C(Nc1ccccc1O)c1ccc2c(c1)C(=O)N(N1C(=O)c3ccccc3C1=O)C2=O	.	0.8	.	.
CCN(CC)C(=O)Cn1c(=O)n(-c2ccc(C)c(C)c2)c(=O)c2c(C)c(C(=O)N(CC)CC)sc21	0.1%	.	6.6%	-1.0%
Cc1nc2nc(NC(=O)c3ccc(C(C)(C)C)cc3)[nH]n2c(=O)c1Cl	4.0%	.	?	-10.0%
CCCc1cc(=O)n2[nH]c(-c3ccc(Cl)cc3)cc2n1	.	-4.2	.	.
COc1ccc(OC)c(Nc2nc(-c3sc(N)nc3C)cs2)c1	14.1µM*[quencher]	-30.9*	11.2µM*	-9.1%
Clc1cccc(-n2ncc3c(Nc4ccc5c(c4)OCCO5)ncnc32)c1	6.31µM*[quencher]	.	?	?
CC1(OC(=O)C2CCCC2)C(=O)C=C2C=C(c3ccsc3)N(C3CCCCC3)C=C2C1=O (stereo not drawn)	-8.4%[11.6 µM]	-17.8	14.1µM*!	?
CCc1ccc(NC(=O)CCCn2nc(C)c3c(C)n(-c4ccccc4)nc3c2=O)cc1	-11.4%	.	-0.3%	-13.2%
CCc1nn2c(=O)c(S(=O)(=O)Nc3ccc(C)cc3C)c(C)nc2s1	-25.8%	.	?	-5.2%
O=C(NCCN1CCCC1=O)C1CCC(=O)N(CCc2cccc(F)c2)C1 (stereo not drawn)	.	-3.6	.	.
Cc1cccc(Cn2c(=O)n(CCc3ccccc3)c(=O)c3c(C)c(C)sc32)c1	-14.7%	.	-7.4%	0.0%
CCCC(c1nnnn1CCOC)N(Cc1cc2cc(C)c(C)cc2[nH]c1=O)CC1CCCO1 (stereo not drawn)	-1.3%	-41.4*	-7.2%	0.5%
COc1ccc(C(=O)Nc2nc3c(s2)CCc2cc(OC)ccc2-3)cc1	11.2µM*[quencher]	.	10µM*	?
Cc1ccc(-c2nnc(Nc3ccc(F)cc3)c3ccccc23)cc1S(=O)(=O)NC(C)C	?	.	-5.8%	?
C[C@H](Cc1ccc(O)c(O)c1)[C@@H](C)Cc1ccc(O)c(O)c1	-3.0%	.	0.8%	0.0%
SMILES	Tau fluor cs	Coupling enz	Tau fibril ThT	Tau FP inhib
CCOc1ccccc1NC(=O)C1CCC(CNS(=O)(=O)c2ccc3c(c2)CCCC(=O)N3)CC1 (stereo not drawn)	-13.4%	.	?	6.7%
Cc1ccc(C2=N/C(=C\N3CCCCC3)C(=O)O2)cc1	-29.3%	-0.7	-14.6%	6.1%
O=C(CSc1nc2ccccc2s1)NNC(=O)Nc1ccc(Cl)c(Cl)c1	?	-0.1	-16.5%	20µM*
CCN/N=C(\Cc1nc2ccccc2[nH]1)c1ccccc1	-10.3%	1.1	?	6.2%
S=c1[nH]nc(-c2cc(-c3ccccc3)n[nH]2)n1/N=C/C(Br)=C/c1ccccc1	?	1.4	17.8µM*	?
CC(NC(=O)Nc1ccc(O)cc1)(C(F)(F)F)C(F)(F)F	?	-33.1*	22.4µM*	?
COc1ccc(C(=O)N/N=C/c2ccc(N3CCOCC3)o2)cc1OC	-10.1%	-35.5*	?	-0.3%

Source: PubChem BioAssay (National Center for Advancing Translational Sciences (NCATS))
